Experimental data as given in PubChem BioAssay (Tox21).
Values joined by “and” are separate entries in the source; they are usually repeats but may differ in a detail not shown here. Equal values may be shown once. Inconclusive results are not listed. Active and inactive are the calls of the source. Unless noted, calls follow the shape of the dose curve; as a rule, active = well fitted curve in the direction sought with a large enough effect in the repeat runs; inconclusive = weak or mixed curves; inactive = no such curve, though single readings can be large; an effect the other way counts as inactive or inconclusive.

Experiments:
[1] = qHTS assay to identify small molecule agonists of the vitamin D receptor (VDR) signaling pathway - cell viability counter screen (AID 743224); also: series mostly up to about 63 µM; % is scaled to controls: 0 for no effect and ±100 for the full control effect; nearly all actives have a fitted effect of over 50% in size
Procedure, shortened: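 VDR-bla cell line, quantitative HTS format; 16 h compound incubation (37C, 5% CO2); ATP-based CellTiter-Glo luminescence measured in the reporter assay wells.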

[2] = qHTS assay to identify small molecule antagonists of the vitamin D receptor (VDR) signaling pathway - cell viability counter screen (AID 743225); also: % is scaled to controls: 0 for no effect and ±100 for the full control effect; nearly all actives have a fitted effect of over 50% in size
Procedure, shortened: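 Parallel cytotoxicity test: VDR-UAS-bla HEK 293T, 3 nM (final) 1-alpha,25-dihydroxyvitamin D3 with test compound, 16 h, 37C. Endpoint is CellTiter-Glo luminescence in the same wells.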

[3] = qHTS assay to identify small molecule agonists of the NFkB signaling pathway (AID 1159509; active = well fitted curve in the direction sought with a large enough effect in the signal ratio in the repeat runs, not every such curve was filed as active; the % refers to the signal ratio; also: series mostly up to about 61 µM; % is scaled to controls: 0 for no effect and ±100 for the full control effect)
Procedure, shortened: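 After overnight attachment, reporter cells received test compounds, DMSO or positive controls and were incubated 5 hr at 37 C. FRET substrate was then added for 1.5 hr at room temperature before dual-emission fluorescence reading.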

[4] = qHTS assay to identify small molecule agonists of the NFkB signaling pathway - cell viability counter screen (AID 1159515; calls by dose curve; also: series mostly up to about 61 µM; % is scaled to controls: 0 for no effect and ±100 for the full control effect; nearly all actives have a fitted effect of over 55% in size)
Procedure, shortened: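 Viability in NFkB-bla ME-180 cells was measured by CellTiter-Glo luminescence, 30 min room temperature, in wells already treated 5 hr with compounds and read for reporter FRET.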

[5] = qHTS assay to identify small molecule agonists of the endoplasmic reticulum stress response signaling pathway - cell viability counter screen (AID 1159517; calls by dose curve;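 also: HeLa cells carrying an ER stress response element beta-lactamase reporter; series mostly up to about 61 µM; % is scaled to controls: 0 for no effect and ±100 for the full control effect; nearly all actives have a fitted effect of over 50% in size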)
Procedure, shortened: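 Counter-screen wells were identical to the reporter wells. Cells were plated at 1,500 per well and dosed for 5 hr, then read for luminescence 30 min after CellTiter-Glo addition.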

[6] = qHTS assay to identify small molecule antagonists of the retinoid-related orphan receptor gamma (ROR-gamma) signaling pathway - cell viability counter screen (AID 1159520); also: % is scaled to controls: 0 for no effect and ±100 for the full control effect; nearly all actives have a fitted effect of over 50% in size
Procedure, shortened: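 Tet-on ROR gamma CHO cells were given compounds for 2 hr, then doxycycline hyclate at 1 uM final, and incubated 16 hr at 37 C. Viability was measured as ATP content by CellTiter-Glo luminescence.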

[7] = target: Nuclear receptor ROR-gamma (Homo sapiens) (UniProt P51449); experiment: qHTS assay to identify small molecule antagonists of the retinoid-related orphan receptor gamma (ROR-gamma) signaling pathway (AID 1159521)
Procedure, shortened: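 Decreased RORE-driven luciferase luminescence indicates antagonism. Tet-on RORγ CHO cells received compound, then 1 uM final doxycycline 2 h later; signal read after 16 h incubation.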

[8] = qHTS assay to identify small molecule agonists of the AP-1 signaling pathway - cell viability counter screen (AID 1159525; calls by dose curve; also: nearly all actives have a fitted effect of over 55% in size)
Procedure, shortened: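 AP-1-bla ME-180 cells in Opti-MEM with 0.5% dialyzed FBS, compound exposure 5 h at 37 C in 15-point titration. Viability read in the same wells as ATP content by CellTiter-Glo luminescence, normalised to tetra-n-octylammonium bromide and DMSO controls.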

[9] = qHTS assay to identify small molecule agonists of the AP-1 signaling pathway (AID 1159526; calls by dose curve; also: % is scaled to controls: 0 for no effect and ±100 for the full control effect)
[10] = target: Retinoic acid receptor RXR-alpha (Homo sapiens) (UniProt P19793); experiment: qHTS assay to identify small molecule agonists of the RXR signaling pathway (AID 1159527; calls by dose curve; also: % is scaled to controls: 0 for no effect and ±100 for the full control effect; nearly all actives have a fitted effect of over 35% in size)
Procedure, shortened: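 16 hr incubation of compound-treated RXR-alpha-UAS-bla HEK 293T cells (2% charcoal-stripped FBS, 37 C) preceded a 2 hr room-temperature LiveBLAzer FRET substrate step and blue/green fluorescence measurement.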

[11] = qHTS assay to identify small molecule agonists of the RXR signaling pathway - cell viability counter screen (AID 1159529)
Procedure, shortened: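 In this parallel viability measure, GeneBLAzer RXR-alpha HEK 293T cells (2% charcoal-stripped FBS) were given a 5 hr preincubation, treated with compounds 16 hr at 37 C, and read by CellTiter-Glo luminescence.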

[12] = qHTS assay to identify small molecule antagonists of the retinoid acid receptor (RAR) signaling pathway - cell viability counter screen (AID 1159551); also: % is scaled to controls: 0 for no effect and ±100 for the full control effect; nearly all actives have a fitted effect of over 35% in size
Procedure, shortened: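 Following overnight attachment, C3RL4 reporter cells received DMSO-dissolved compounds and then retinol (1 uM final). Six hours later at 37 C, ATP content was measured by CellTiter-Glo luminescence.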

[13] = qHTS assay to identify small molecule antagonists of the estrogen related receptor (ERR) signaling pathway from Tox21 library - cell viability counter screen (AID 1224834); also: % is scaled to controls: 0 for no effect and ±100 for the full control effect; nearly all actives have a fitted effect of over 30% in size
Procedure, shortened: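 Viability readout (CellTiter-Fluor fluorescence, 30 min at 37 C) multiplexed with the ERR assay; cells treated 17.5 h at 37 C with compounds delivered in DMSO.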

[14] = target: Luciferin 4-monooxygenase (Photinus pyralis) (UniProt P08659); experiment: qHTS assay to identify small molecule inhibitors of firefly luciferase (AID 1224835); also: nearly all actives have a fitted effect of over 25% in size; also: potency is read from the fitted curve at half-maximal effect
Procedure, shortened: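 Biochemical qHTS: compounds run as interplate titrations against purified firefly enzyme, with D-luciferin and ATP each at its KM concentration. Light output recorded by CCD imaging.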

[15] = qHTS assay to identify small molecule agonists of the constitutive androstane receptor (CAR) signaling pathway - cell viability counter screen (AID 1224836); also: series mostly up to about 92 µM; % is scaled to controls: 0 for no effect and ±100 for the full control effect; nearly all actives have a fitted effect of over 45% in size
Procedure, shortened: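 Using CellTiter-Fluor, viability of HepG2 cells harbouring hCAR and CYP2B6-2.2kb was measured following 23 h incubation with a 15-concentration compound series plus PK11195 (0.75 uM final).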

[16] = qHTS assay to identify small molecule antagonists of the retinoic acid receptor (RAR) signaling pathway (AID 1159552)
Procedure, shortened: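 C3RL4 RARE-luc cells, overnight plating; retinol 1 uM final added right after compound; 6 hr 37 C; luciferase read at 30 min RT.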

[17] = qHTS assay to identify small molecule agonists of the endoplasmic reticulum stress response signaling pathway (AID 1159516; active = well fitted activation curve with a large enough effect in the signal ratio in the repeat runs, not every such curve was filed as active; the % refers to the signal ratio; also: % is scaled to controls: 0 for no effect and ±100 for the full control effect)
Procedure, shortened: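 ER stress element reporter (bla) in HeLa. 1,500 cells/well, overnight attachment; 5 hr compound; 2 hr RT substrate; dual-emission fluorescence.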

[18] = qHTS assay to identify small molecule agonists of the retinoic acid receptor (RAR) signaling pathway (AID 1159553); also: potency is read from the fitted curve at half-maximal effect
Procedure, shortened: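 Cell line C3RL4, RARE luciferase reporter. Treatment: compounds in DMSO, 6 hr, 37 C, 5% CO2, after overnight plating. Detection: luminescence, 30 min RT after reagent.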

[19] = qHTS assay to identify small molecule antagonists of the estrogen related receptor (ERR) signaling pathway - cell viability counter screen (AID 1224818);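 also: series mostly up to about 46 µM; viability measured after 17.5 h of compound exposure; % is scaled to controls: 0 for no effect and ±100 for the full control effect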
Procedure, shortened: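 Here, ERR cells are plated at 2,000 cells per well, allowed 6 h to attach, and treated with compounds in DMSO for 17.5 h at 37 C. CellTiter-Fluor is then added and fluorescence read after 30 min.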

[20] = qHTS assay to identify small molecule antagonists of the estrogen related receptor signaling pathway with the pleiotropic PPARgamma coactivator (PGC) cell viability counter screen (AID 1224822)
Procedure, shortened: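 qHTS format, DMSO compound stocks pin-transferred onto PGC/ERR cells 6 h after plating; 17.5 h exposure at 37 C, then CellTiter-Fluor fluorescence.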

Sequence of Luciferin 4-monooxygenase (Photinus pyralis) (P08659 whole entry, looked up): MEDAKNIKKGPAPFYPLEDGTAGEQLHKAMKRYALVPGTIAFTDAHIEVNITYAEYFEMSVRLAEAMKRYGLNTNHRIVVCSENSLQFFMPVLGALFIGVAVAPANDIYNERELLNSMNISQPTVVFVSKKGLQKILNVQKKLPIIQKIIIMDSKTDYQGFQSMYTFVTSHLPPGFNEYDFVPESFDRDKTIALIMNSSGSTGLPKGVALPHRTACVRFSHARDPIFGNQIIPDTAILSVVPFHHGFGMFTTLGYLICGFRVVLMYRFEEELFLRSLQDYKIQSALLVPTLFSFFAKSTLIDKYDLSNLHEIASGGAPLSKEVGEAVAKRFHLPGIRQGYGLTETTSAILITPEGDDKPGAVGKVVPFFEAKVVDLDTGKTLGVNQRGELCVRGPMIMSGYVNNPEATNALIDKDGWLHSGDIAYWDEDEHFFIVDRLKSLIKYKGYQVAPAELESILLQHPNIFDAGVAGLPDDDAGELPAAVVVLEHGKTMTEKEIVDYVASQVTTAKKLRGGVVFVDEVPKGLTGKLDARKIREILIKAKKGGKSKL
Sequence of Retinoic acid receptor RXR-alpha (Homo sapiens) (P19793 whole entry, looked up): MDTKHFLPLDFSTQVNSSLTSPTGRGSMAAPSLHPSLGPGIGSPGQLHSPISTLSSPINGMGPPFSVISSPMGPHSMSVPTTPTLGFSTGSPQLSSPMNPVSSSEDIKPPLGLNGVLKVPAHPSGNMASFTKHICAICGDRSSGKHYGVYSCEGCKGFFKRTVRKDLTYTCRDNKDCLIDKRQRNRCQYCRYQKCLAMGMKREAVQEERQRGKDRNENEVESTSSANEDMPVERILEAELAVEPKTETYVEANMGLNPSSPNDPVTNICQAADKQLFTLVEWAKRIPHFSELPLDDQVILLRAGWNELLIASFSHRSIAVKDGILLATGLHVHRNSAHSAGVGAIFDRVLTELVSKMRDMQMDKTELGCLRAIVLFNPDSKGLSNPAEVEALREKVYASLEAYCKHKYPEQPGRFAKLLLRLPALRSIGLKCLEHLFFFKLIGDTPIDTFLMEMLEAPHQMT

O=C(O)CCCCCCCCCCC(=O)O
inactive: Potency [1] | outcome [2] | outcome [3] | outcome [4] | outcome [5] | Potency [6] | Potency [7] | Potency [8] | outcome [9] | Potency [10] | Potency [11] | outcome [12] | Potency [13] | Potency [14] | Potency [15]

O=C(O)c1ccc(C(=O)O)cc1
inactive: Potency [1] | outcome [3] | outcome [4] | outcome [5] | Potency [7] | Potency [8] | outcome [9] | Potency [10] | Potency [11] | outcome [12] | Potency [13] | Potency [14] | Potency [15]

C[Si](O[Si](C)(C)C)O[Si](C)(C)C
inactive: Potency [1] | outcome [2] | outcome [3] | outcome [4] | outcome [5] | Potency [6] | Potency [7] | Potency [8] | outcome [9] | Potency [10] | Potency [11] | outcome [12] | Potency [13] | Potency [14] | Potency [15]

Nc1ccccc1[N+](=O)[O-]
inactive: Potency [1] | outcome [2] | outcome [3] | outcome [4] | outcome [5] | Potency [7] | Potency [8] | outcome [9] | Potency [10] | Potency [11] | outcome [12] | Potency [16] | Potency [13] | Potency [14] | Potency [15]

CC(=O)OCC(=O)[C@@]12N=C(C)O[C@@H]1C[C@H]1[C@@H]3CCC4=CC(=O)C=C[C@]4(C)[C@H]3[C@@H](O)C[C@@]12C
inactive: Potency [1] | outcome [2] | outcome [4] | outcome [17] | outcome [5] | Potency [6] | Potency [7] | Potency [8] | outcome [9] | Potency [10] | Potency [11] | outcome [12] | Potency [18] | Potency [13] | Potency [14] | Potency [15]

CCCCCCCCCCCCOCCO
active: Potency [14] 25.2 µM and 30.9 µM
inactive: Potency [1] | outcome [2] | outcome [3] | outcome [4] | outcome [5] | Potency [6] | Potency [7] | Potency [8] | outcome [9] | Potency [11] | outcome [12] | Potency [16] | Potency [13] | Potency [15]

O=C(OCCOCCOC(=O)c1ccccc1)c1ccccc1
inactive: Potency [1] | outcome [3] | outcome [4] | outcome [5] | Potency [6] | Potency [7] | Potency [8] | outcome [9] | Potency [11] | outcome [12] | Potency [16] | Potency [18] | Potency [13] | Potency [14] | Potency [15]

NNc1nncc2ccccc12
active: Potency [18] 770 nM and 5.17 µM
inactive: Potency [1] | outcome [2] | outcome [3] | outcome [4] | outcome [5] | Potency [7] | Potency [8] | activation [9] -4.28% [at 15.8 µM] | activation [10] -4.54% [at 15.8 µM] | activity change, negative = cytotoxicity [11] -0.524% [at 15.8 µM] | outcome [12] | Potency [16] | outcome [19] | outcome [20] | viability change, negative = cytotoxic [13] 6.05% [at 19 µM] | Potency [15]
